Assay outcomes as filed in PubChem BioAssay.
Pol iota inh: DNA polymerase iota (human) inhibition; AID 588590; Potency, µM (highest dose often 115 µM), most hits filed as inhibitors; Pol iota fluorescent replication assay, 10 min; actives 1% (n = 390,000); Q9UNA4
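Fluorescent replication assay read twice, at 0 min and 10 min after adding 50 nM (final) substrate. Enzyme (10 nM) and compounds were first incubated 15 min at room temperature; enzyme-free buffer wells were negative controls.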
Pol beta inh: blocks human DNA polymerase beta activity; Potency, µM (series often up to 114 µM), usual class: inhibitors; Pol beta primer extension/strand displacement, fluorescence kinetic; P06746; actives 1.3% (n = 340,000)
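Pol beta (10 nM) and compounds were preincubated 15 min at room temperature, then 50 nM substrate (final) started primer extension/strand displacement. Reads were taken at 0 and 10 min; concentration-response data were fitted to a four-parameter Hill equation.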
PI5P4K alpha inh: PI5P4K alpha (human) kinase inhibition; P48426; PI5P4Kalpha enzyme, ADP-Glo luminescence, 60 min; stronger effect = lower value; max response, %; actives 1.2% (n = 330,000); active = max response of -50% or lower; inconclusive = between -30% and -50%; inactive = -30% or higher; also: value at the top dose of about 77 µM
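ADP-Glo luminescence end-point after a 60 min room-temperature kinase reaction. PI5P4Kalpha and substrate in HEPES pH 7.4 buffer with EGTA, 0.1% CHAPS and 5% DMSO; ATP at 5 microM final.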
Pol kappa inh-1: blocks human DNA polymerase kappa activity | Q9UBT6 | purified Pol kappa, fluorescent DNA synthesis assay, 10 min | Potency, µM (doses to about 107 µM), most hits filed as inhibitors | actives 0.53% (n = 400,000) | AID 588579
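10 nM Pol kappa preincubated 15 min at room temperature with compounds, then reaction started with substrate at 50 nM final. Fluorescence read kinetically at 0 and 10 min; buffer-only wells served as negative control.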
WRN helicase inh: WRN helicase (human) inhibition; Q14191; WRN helicase unwinding, fluorescent forked duplex, kinetic; Potency, µM (series often up to 114 µM), usual class: inhibitors; actives 0.46% (n = 360,000); AID 651768; also: nearly all actives have a fitted effect of over 55% in size
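Screening of the MLSMR collection measured strand separation of a quenched forked DNA duplex (100 nM) by 20 nM WRN with 2 mM ATP, all final. Compounds were preincubated with enzyme 15 min at room temperature.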
Pol eta inh-1: blocks human DNA polymerase eta activity | Q9Y253 | recombinant Pol eta, fluorescent DNA replication assay | Potency, µM (highest dose often 114 µM), usual class: inhibitors | actives 1.2% (n = 390,000) | AID 588591
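Fluorescent replication assay: 50 nM final substrate added after a 15 min room-temperature compound preincubation with 10 nM enzyme. Signal taken at 0 min and again at 10 min.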
GALK confirm: confirmation of human galactokinase (GALK) inhibitors; purified GALK, Kinase-Glo ATP depletion luminescence; shares compounds with Pol eta inh-1; actives 70% (n = 150); Potency, µM (highest dose often 115 µM), actives largely listed as inhibitors
Redox cycling: generates H2O2 by redox cycling, flagging GALK artifacts. AID 2035. actives 40% (n = 150). Potency, µM (highest dose often 115 µM), hits mostly inhibitors. shares compounds with Pol eta inh-1. Phenol red-HRP H2O2 redox cycling, absorbance 600 nm
HEK293 tox: HEK-293 cytotoxicity, GALK inhibitor secondary. shares compounds with Pol eta inh-1. HEK-293 viability, ATP luminescence (CellTiter-Glo), 24/48 h. Potency, µM (series often up to 46.1 µM), actives largely listed as inhibitors. actives 10% (n = 170)
Pol kappa inh-2: confirmation of human DNA polymerase kappa inhibitors. shares compounds with Pol eta inh-1. purified Pol-kappa, fluorescent strand-displacement substrate. Potency, µM, usual class: inhibitors. actives 76% (n = 920). AID 720501
Pol eta inh-2: Pol eta (human) inhibition, cherry-pick confirmation; shares compounds with Pol eta inh-1; Pol eta primer extension, TAMRA/BHQ fluorescence, 10 min; Potency, µM, usual class: inhibitors; actives 64% (n = 2,600); AID 720502
Large screens that a line does not name were inactive (follow-up assays come after a bar, where shown). Compounds with a hit are over-represented: about 2.8% of the library has one in this group of screens. Unless noted, calls follow the shape of the dose curve; as a rule, active = well fitted curve in the direction sought with a large enough effect; inconclusive = small, poorly fitted or top-dose-only effect, or another doubt; inactive = no such curve, though single readings can be large; an effect the other way counts as inactive or inconclusive.

COc1ccc(Nc2c3c(nc4ccc(NC(=O)/C=C/c5cccc(OC)c5OC)cc24)CCCC3)cc1OC	Pol iota inh inconclusive, Pol beta inh inconclusive, Pol kappa inh-1 12.6µM (no result: PI5P4K alpha inh, WRN helicase inh) | Pol kappa inh-2 3.36
S=C1Cc2ccccc2N1	Pol iota inh 10µM, PI5P4K alpha inh -64, Pol eta inh-1 25µM | GALK confirm 27µM | Redox cycling 7.5µM | HEK293 tox inactive
Cc1nc(SCc2ccc(F)cc2)n[nH]1	none
COc1cc(OC)cc(C(=O)Nc2nc(CC(=O)NC(C)c3ccccc3)cs2)c1 (stereo unspecified)	none (no result: Pol beta inh)
O=C(Nc1nnc(S(=O)(=O)N2CCOCC2)s1)c1ccccc1	Pol iota inh inconclusive, Pol beta inh inconclusive, PI5P4K alpha inh inconclusive, Pol kappa inh-1 inconclusive, Pol eta inh-1 39.8µM | Pol kappa inh-2 37.7 | Pol eta inh-2 inconclusive
Cc1ccc(S(=O)(=O)N2CC3C(=O)C[C@@H](c4ccccc4)N(S(=O)(=O)c4cccc(Cl)c4)C3CC2c2ccccc2)cc1 (stereo partly specified)	none (no result: Pol iota inh, Pol beta inh, Pol kappa inh-1, Pol eta inh-1)
Cc1ccc(/C=C/c2onc(C)c2S(=O)(=O)N2CCC(C(=O)N3CC(C)Oc4ccccc43)CC2)cc1 (stereo unspecified)	none (no result: PI5P4K alpha inh, WRN helicase inh)
CN1C/C(=C\c2ccc(N3CCOCC3)cc2)C(=O)/C(=C/c2ccc(N3CCOCC3)cc2)C1	none
Cc1sc2nc3c(SC(C)C(=O)O)cc(C(=O)c4ccccc4O)cn3c(=O)c2c1C (stereo unspecified)	Pol iota inh inconclusive, Pol beta inh inconclusive, PI5P4K alpha inh inconclusive, WRN helicase inh inconclusive, Pol eta inh-1 inconclusive
CCOC(=O)CC(NS(=O)(=O)c1ccc(OC)c(OC)c1)c1cccc([N+](=O)[O-])c1 (stereo unspecified)	none
Cc1ccc2c(c1)CO[C@]21O[C@H](CCO)C[C@H](O)[C@H]1O	none (no result: Pol iota inh, Pol beta inh, Pol kappa inh-1)
CC(=O)c1cccc(-c2ccc3c(=O)[nH]c(Nc4ccccc4)cc3c2)c1	Pol iota inh inconclusive, PI5P4K alpha inh inconclusive, Pol kappa inh-1 inconclusive, Pol eta inh-1 20µM (no result: Pol beta inh) | Pol eta inh-2 75.7
CCOC(=O)Cc1csc(-n2sc3ccccc3c2=O)n1	Pol beta inh inconclusive, PI5P4K alpha inh -106.9, Pol eta inh-1 39.8µM | Pol eta inh-2 inconclusive
C[C@H](C(=O)NCc1ccccc1)C(=O)c1ccccc1	none
O=S1(=O)CC(N2CCCCC2)CN1Cc1ccc(F)cc1 (stereo unspecified)	none (no result: Pol iota inh, Pol beta inh, Pol kappa inh-1, Pol eta inh-1)
Cc1ccc(C)c(OCC(=O)Nc2cc(NC(=O)COc3cc(C)ccc3C)cc(C(=O)O)c2)c1	Pol iota inh inconclusive, WRN helicase inh inconclusive, Pol eta inh-1 50µM | Pol eta inh-2 67
CCOC(=O)C1CCN(CCCSc2ccccc2)CC1	none (no result: Pol beta inh)
N#C/C(=C\c1ccc(F)cc1)C(=O)NCC1CCCO1 (stereo unspecified)	none (no result: PI5P4K alpha inh, WRN helicase inh)
COc1ccccc1Nc1cc2cc(Br)ccc2c(=O)[nH]1	Pol iota inh inconclusive, Pol kappa inh-1 79.4µM, Pol eta inh-1 20µM (no result: Pol beta inh) | Pol eta inh-2 67.5
